Most compounds without a hit are left out; they make up all but 7% or so of the library.
KAT2A inh: inhibitors of human GCN5L2 histone acetyltransferase; GCN5L2 HAT assay, ThioGlo1 CoA-SH fluorescence; AID 504327; 390,000 compounds, 0.21% hits; Q92830; Potency, µM (doses to about 58.9 µM), inactives show at the highest dose activity change, negative = inhibition, usual class: inhibitors; further: potency means the concentration at half of the fitted maximal effect; on the % scale 0 is the no-effect control and ±100 the full control effect
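Enzyme at 20nM final was mixed with library compounds for 15 min at room temperature. Peptide H3(1-25) at 75uM, acetyl-CoA at 70uM and ThioGlo1 at 50uM were then added. Plates were read immediately and after 20 min (Ex340nm/Em540nm).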
HP1b chromo inh: HP1-beta chromodomain-methylated histone interaction inhibition. P83916. 390,000 compounds, 0.56% hits. AID 540317. Potency, µM (highest dose often 114 µM), for the others: at the highest dose activity change, negative = inhibition, actives largely listed as inhibitors. AlphaScreen HP1-beta / biotin-H3K9me3 peptide binding; further: potency means the concentration at half of the fitted maximal effect; nearly all actives have a fitted effect of over 70% in size
Target sequence (P83916 whole entry, looked up): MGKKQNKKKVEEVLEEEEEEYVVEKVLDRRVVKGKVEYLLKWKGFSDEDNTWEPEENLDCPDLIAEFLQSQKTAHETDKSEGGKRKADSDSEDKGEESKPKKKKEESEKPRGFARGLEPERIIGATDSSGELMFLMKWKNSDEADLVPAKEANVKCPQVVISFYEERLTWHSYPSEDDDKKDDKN
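Compound inhibition of the preformed complex between 50 nM HP1-beta and 50 nM biotinylated H3K9me3 peptide was read by AlphaScreen. Buffer was PBS pH 7.4 with 0.01% Tween-20. Incubations ran 30 min at room temperature, with 10 ug/mL donor/acceptor beads.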
PLK1 PBD inh: blocks phosphopeptide binding to human PLK1 polo-box domain; P53350; Plk1 PBD binding of FITC phosphopeptide, fluorescence polarization; Potency, µM, for the others: max response, negative = inhibition, usual class: inhibitors; 360,000 compounds, 2.8% hits; further: potency means the concentration at half of the fitted maximal effect; series mostly up to about 57 µM; on the % scale 0 is the no-effect control and ±100 the full control effect; nearly all actives have a fitted effect of over 65% in size
JMJD2A Tudor inh: JMJD2A Tudor domain (human) inhibition; Potency, µM (top dose mostly 114 µM), inactives show top-dose activity change, negative = inhibition, actives largely listed as inhibitors; AlphaScreen JMJD2A-Tudor / H3K4me3 peptide binding; AID 504339; 390,000 compounds, 4.4% hits; further: potency means the concentration at half of the fitted maximal effect; on the % scale 0 is the no-effect control and ±100 the full control effect; nearly all actives have a fitted effect of over 50% in size
PI5P4Ka inh: blocks human PI5P4K alpha kinase activity. P48426. PI5P4Kalpha enzyme, ADP-Glo luminescence, 60 min; active compounds read low. max response, %. 330,000 compounds, 1.2% hits. AID 652105; active means max response of -50% or lower; inconclusive means between -30% and -50%; inactive means -30% or higher; further: value at the top dose of about 77 µM; on the % scale 0 is the no-effect control and ±100 the full control effect
Target sequence (P48426 whole entry, looked up): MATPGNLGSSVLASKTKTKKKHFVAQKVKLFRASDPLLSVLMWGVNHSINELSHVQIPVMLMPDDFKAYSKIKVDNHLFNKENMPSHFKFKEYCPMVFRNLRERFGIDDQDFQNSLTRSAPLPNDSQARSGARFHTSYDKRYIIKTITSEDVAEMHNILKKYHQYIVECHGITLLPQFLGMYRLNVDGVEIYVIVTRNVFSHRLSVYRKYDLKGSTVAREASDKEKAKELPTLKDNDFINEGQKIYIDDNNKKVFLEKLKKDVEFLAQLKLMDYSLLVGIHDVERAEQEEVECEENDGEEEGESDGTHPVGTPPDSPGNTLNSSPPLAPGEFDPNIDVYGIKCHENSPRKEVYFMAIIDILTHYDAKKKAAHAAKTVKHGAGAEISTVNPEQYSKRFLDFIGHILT
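Reactions run in 0.038 M HEPES pH 7.4, 0.28 mM EGTA, 0.1% CHAPS and 5% DMSO, with PI5P4Kalpha, substrate, compound and 5 microM ATP final, one hour at room temperature. Readout is ADP-Glo luminescence.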
BAZ2B inh: BAZ2B (human) inhibition. Q9UIF8. AlphaScreen BAZ2B-H3K14Ac peptide displacement. Potency, µM (doses to about 114 µM), for inactives: top-dose activity change, negative = inhibition, usual class: inhibitors. 360,000 compounds, 4.4% hits. AID 504333; further: potency means the concentration at half of the fitted maximal effect; on the % scale 0 is the no-effect control and ±100 the full control effect; nearly all actives have a fitted effect of over 60% in size
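AlphaScreen displacement of biotin-H3(5-23)K14Ac peptide (50 nM final) from BAZ2B (50 nM final) in PBS pH 7.4, 0.01% Tween-20; complex preformed 30 min RT, then compounds (top 110 uM) 30 min RT, beads 20 min dark.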
Starred values were filed as active, the others as inactive; ? = inconclusive; nt = no result shown; [ ] = remark or other dose. Unless noted, the call rests on the fitted dose curve; in most records, active means well fitted curve in the direction sought with a large enough effect; inconclusive means small, poorly fitted or top-dose-only effect, or another doubt; inactive means no such curve, though single readings can be large; an effect the other way counts as inactive or inconclusive.

SMILES	KAT2A inh	HP1b chromo inh	PLK1 PBD inh	JMJD2A Tudor inh	PI5P4Ka inh	BAZ2B inh
O=c1[nH]c(/C=C/c2ccc([N+](=O)[O-])cc2)c([N+](=O)[O-])c(=O)[nH]1	-7%	6%	-5%	-3%	-66*	-4%
CC(C)CN(C(=O)CSc1nnc2c(Cl)cc(C(F)(F)F)cn12)C1CCS(=O)(=O)C1 (centres undefined)	-6%	3%	27µM*	-19%[57.1 µM]	-6	8%
CCN(CC)c1ccc(NS(=O)(=O)c2ccc(-c3coc(C)n3)cc2)c(C)c1	-19%	?	nt	25µM*	nt	13µM*
Cc1ccc(C(c2c(O)cc(C)n(Cc3ccco3)c2=O)N2CCC(C)CC2)cc1 (centres undefined)	-9%	27%[57 µM]	nt	-23%	nt	-12%
O=C(NCCCc1nc2ccccc2n1CCCCOc1ccccc1)C1CCCCC1	nt	16%[57 µM]	nt	-19%[57.1 µM]	nt	nt
O=C(Cn1cc(SCc2c(F)cccc2Cl)c2ccccc21)N1CCCC1	-2%	24%	nt	-7%	nt	?
N#CN1CCC(NS(=O)(=O)c2ccc(F)cc2)CC1	nt	nt	nt	-9%	nt	nt
CN(CCc1ccccn1)C1CCCN(S(=O)(=O)c2ccccc2)C1 (centres undefined)	-4%	15%	-2%	-8%	1	2%
Cc1nc2ccc(C(=O)O)cc2c2c1CC(C)S2 (centres undefined)	-13%	-33%	?	?	-7	71µM*
N#Cc1cc2c(nc1SCC(=O)N1CCCCC1)CCCC2	?	31%	-7%	7%	-11	-5%
CN(C)S(=O)(=O)c1cccc(NC(=O)C2CCN(S(=O)(=O)c3cccs3)CC2)c1	-3%	12%[57 µM]	-4%	-9%	5	nt
CC(C)CCC(C(=O)NC(C)c1ccccc1)C(=O)NC(C)c1ccccc1 (centres undefined)	-2%	-19%	-10%	22µM*	-2	?
COCCNS(=O)(=O)c1cc(C)c(C)cc1C	-3%	30%	-9%	-7%	6	4%
NS(=O)(=O)c1ccc(NC(=O)CSc2ncnc3ccccc23)cc1	-2%	38%	?	-13%	1	79µM*
COc1cc(NC(=O)c2cnc(N)o2)cc(C(=O)Nc2cccc(C(F)(F)F)c2)c1	-8%	8%	-4%	-36%	-4	?
O=C1CCCC/C1=C\Nc1ccc(S(=O)(=O)Nc2cnc3ccccc3n2)cc1	22µM*	35%	12%	-24%	-5	-2%
Cc1ccc(OCc2nc(C#N)c(NCc3ccco3)o2)cc1	-3%	-9%	-5%	?	0	35µM*
Cc1ccc(S(=O)(=O)c2nc(-c3cccs3)oc2SCC(=O)Nc2cc(C)cc(C)c2)cc1	-3%	8%	nt	-24%	nt	-15%
CC12CCC(C[N+](C)(C)C1)C2(C)C (centres undefined)	-15%	-26%	-17%	22µM*	-8	-8%
O=C(Nc1ccc(Cl)cc1)OCCN1CCOCC1	nt	16%[57 µM]	-2%	-12%	3	nt
Cc1cccc(-c2noc(CCC(=O)NCCc3ccccc3)n2)c1	-4%	54%	-10%	-11%	-11	15%
CCOC(=O)c1c(NC(=O)CSc2nnc(-c3cccnc3)o2)sc(C(C)=O)c1C	-8%	?	12µM*	18µM*	-23	?
O=C(COc1ccccc1)N1c2ccccc2Sc2ccccc21	-17%	39%	-3%	-2%	3	1%
COc1cc(C(=O)N(C)CC2CCN(CCc3cccc(C(F)(F)F)c3)CC2)ccc1C	-5%	40%	-1%	-16%	22	-15%
CCc1cc(C(=O)OC)c(NC(=O)CCC(=O)O)s1	-8%	?	30µM*	-12%	-5	8%
SMILES	KAT2A inh	HP1b chromo inh	PLK1 PBD inh	JMJD2A Tudor inh	PI5P4Ka inh	BAZ2B inh
CCCCC(c1nnnn1CCOC)N1CCN(c2cccc(OC)c2)CC1 (centres undefined)	-1%	14%	?	1%[11.4 µM]	2	50µM*
Cc1cc([N+](=O)[O-])ccc1P(=O)(O)c1ccc([N+](=O)[O-])cc1C	nt	24%	-13%	-28%	3	nt
CCOC(=O)N1CCN(C(=O)c2ccc([N+](=O)[O-])cc2Cl)CC1	-14%	2%	24µM*	?	-12	-3%[0.457 µM]
O=C(Nc1cc(S(=O)(=O)N2CCOCC2)ccc1Cl)c1cc([N+](=O)[O-])ccc1Cl	1%	12%	-3%	-3%	5	nt
CN(C)S(=O)(=O)c1cccc(NC(=S)NCCCn2ccnc2)c1	4%	14%	-25%	-4%[57.1 µM]	-8	79µM*
CCOC(=O)c1cnc2ccc(C)cc2c1Nc1ccc(N2CCOCC2)cc1	-3%	22µM*	3%	28µM*	2	35µM*
COc1cccc2c(C)nc(Nc3nc(CSc4nnc(C)s4)cc(=O)[nH]3)nc12	-2%	?	24µM*	?	-17	-1%
O=C(Cc1nn[nH]n1)NCc1ccccc1Cl	6%	30%	2%	-7%	-8	50µM*
NC(=O)c1c(N)sc(=S)n1-c1ccccc1	-5%	33%	-18%	3%[11.4 µM]	8	-4%
CCOc1ccc(-n2c(N)c(C(=O)NCc3ccco3)sc2=S)cc1	?	-59%	21µM*	-32%	?	-39%
COc1ccc(OC)c(CN2CCC(C(=O)N3CCN(c4ccccc4F)CC3)CC2)c1	-9%	?	-2%	1.4µM*	12	?
O=[N+]([O-])c1cc([N+](=O)[O-])c(Oc2cccc3c2CCCC3)cc1NN1CCCCC1	nt	0%	-14%	-34%	3	nt
CCOc1ccc(C(=O)CCN2CCCCCC2)cc1	-1%	28%	11µM*	-9%	-1	0%
Cc1c(Cl)cccc1NC(=S)NC1CC1	4%	40%	-4%	4%	0	-22%
COCCNC(=O)c1ccc(CSc2nc3ccncc3n2Cc2ccccc2)cc1	-3%	50%	nt	-1%	nt	1%
COc1cc(OC)c(OC)cc1CN1CCC(O)CC1	2%	?	5%	18µM*	1	?
Cc1cc(C)cc(N(CC(=O)NCc2ccc(F)cc2)C(=O)CCC(=O)Nc2ccccn2)c1	-1%	8%	-9%	-17%	3	1%
CCc1ccccc1NC(=O)c1cccc(NC(=O)/C=C/c2ccco2)c1	-26%	-2%	-4%	-27%	-12	-37%

Screens from PubChem.
